Compounds without any hit were thinned out: in the full panel of roughly 83,000, 20% have a hit.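 96-well plates, one dose, 48 hours. Percent growth reported; active if below 10.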 Values without a mark were called inactive. Active and inactive are the calls of the source.

Holding throughout (assay): NCI-60 one-dose screen, 48 h (100 = growth as untreated, 0 = no growth, -100 = all killed)
The subject of one experiment is NCI-H226 lung. The settings on record: 10 µM.
The test system of a further experiment is NCI-H322M lung. The following applies: 10 µM.
The subject of a further experiment is HOP-62 NSCLC. The following applies: 10 µM.
For another experiment, the system named is NCI-H460 lung. The following applies: 10 µM.
The test system of the next experiment is A549/ATCC NSCLC. The following applies: 10 µM.
For the next experiment, the system named is 786-0 renal. The settings on record: 10 µM.
A further experiment relates to DU-145 prostate. The settings on record: 10 µM.
A further experiment has as its system SF-268 CNS. The settings on record: 10 µM.
Another experiment relates to SF-295 CNS. The settings on record: 10 µM.
The subject of a further experiment is SF-539 CNS. The settings on record: 10 µM.
The test system of another experiment is HCT-15 colon. The settings on record: 10 µM.
A further experiment relates to HT29 colon. The settings on record: 10 µM.
Another experiment relates to SNB-75 CNS. The following applies: 10 µM.
In another experiment the test system is SNB-19 CNS. The settings on record: 10 µM.
In another experiment the test system is PC-3 prostate. The settings on record: 10 µM.
The next experiment concerns EKVX NSCLC. The following applies: 10 µM.
A further experiment deals with UO-31 renal. The following applies: 10 µM.
The next experiment concerns ACHN renal. The settings on record: 10 µM.
A further experiment deals with HL-60(TB) leukemia. The settings on record: 10 µM unless noted.
For another experiment, the system named is MOLT-4 leukemia. The settings on record: 10 µM.

Regarding `CC(C)=CCc1c2c(c(O)c3c1O[C@]14C(=C[C@@H]5C[C@H]1C(C)(C)O[C@@]4(C/C=C(/C)C(=O)O)C5=O)C3=O)C=CC(C)(C)O2`, the growth in the experiment with NCI-H226 lung was -2.64% (active); in the experiment on NCI-H322M lung, -84.9% (active); in the experiment with HOP-62 NSCLC it was -71.1% (active); in the experiment with NCI-H460 lung it was -67.4% (active); in the experiment on A549/ATCC NSCLC, -43.9% (active); with 786-0 renal, -82.7% (active). Besides, the growth in the experiment on DU-145 prostate was -100% (active); in the experiment with SF-268 CNS it was -75.1% (active); with SF-295 CNS it was -64.5% (active); in the experiment on SF-539 CNS, -38.9% (active); in the experiment with HCT-15 colon it was -72.5% (active); in the experiment on HT29 colon it was -86.7% (active). Besides, the growth was -62.3% (active) in the experiment with SNB-75 CNS; -50.9% (active) with SNB-19 CNS; -37.8% (active) with PC-3 prostate; -62.3% (active) in the experiment with EKVX NSCLC; -76% (active) in the experiment on UO-31 renal; -82.6% (active) in the experiment with ACHN renal. Also, the growth with HL-60(TB) leukemia was -33.7% (active); in the experiment with MOLT-4 leukemia it was -15.6% (active).

On to `COC(=O)[C@H]1[C@@H](O)[C@@]2(O)c3c(OC)cc(OC)cc3O[C@@]2(c2ccc(OC)cc2)[C@@H]1c1ccccc1`, for which the growth in the experiment on NCI-H226 lung is 3.03% (active); in the experiment with NCI-H322M lung, -19% (active); in the experiment on HOP-62 NSCLC it was -11.6% (active); with NCI-H460 lung it was 2.19% (active); in the experiment with A549/ATCC NSCLC, -14.9% (active); in the experiment on 786-0 renal, 0.303% (active). Further, the growth in the experiment with DU-145 prostate was -9.42% (active); with SF-268 CNS it was 0.0752% (active); in the experiment with SF-295 CNS, -14.4% (active); with SF-539 CNS it was -25.6% (active); in the experiment with HCT-15 colon, -3.06% (active); in the experiment with HT29 colon it was -34.3% (active). In addition, the growth in the experiment on SNB-75 CNS is -6.18% (active); with SNB-19 CNS it was -4.86% (active); with PC-3 prostate, -7.51% (active); in the experiment on EKVX NSCLC, -5.16% (active); in the experiment on UO-31 renal, -20.5% (active); in the experiment with ACHN renal, -23% (active). Also, the growth was -21.8% (active) with HL-60(TB) leukemia and 2.37% (active) with MOLT-4 leukemia.

Turning to `CC1=C2C(=C[C@@](C)(COC(=O)c3ccc(S(=O)(=O)F)cc3)[C@@H]2OC(=O)c2ccc(S(=O)(=O)F)cc2)C(=O)[C@](C)(O)C12CC2`, the growth is -6.08% (active) in the experiment on NCI-H226 lung; 9.18% (active) with NCI-H322M lung; -20.3% (active) with HOP-62 NSCLC; 0.279% (active) in the experiment on NCI-H460 lung; 2.93% (active) in the experiment with A549/ATCC NSCLC; -44.2% (active) in the experiment with 786-0 renal. The growth is 5.79% (active) in the experiment on DU-145 prostate; 2.06% (active) in the experiment on SF-268 CNS; 1.3% (active) in the experiment on SF-295 CNS; -4.86% (active) with SF-539 CNS; 0.515% (active) with HCT-15 colon; 2.13% (active) in the experiment with HT29 colon. Further, the growth in the experiment with SNB-75 CNS was -8.24% (active); in the experiment with SNB-19 CNS, 21.5%; with PC-3 prostate, 16.2%; in the experiment with EKVX NSCLC, 23.6%; in the experiment with UO-31 renal, -13.7% (active); with ACHN renal, -15.8% (active). Moreover, the results for the growth in the experiment on HL-60(TB) leukemia and in the experiment with MOLT-4 leukemia were 8.8% (active) and 23.4%, respectively.

The record behind these values is PubChem BioAssay (NCI).
